# Results filed as inconclusive are left out. Activity calls are given as the source filed them. Unless noted, the call rests on the fitted dose curve; in most records, active means well fitted inhibition curve with a large enough effect; inconclusive means small, poorly fitted or top-dose-only effect; inactive means no such curve, though single readings can be large or run the other way.
# Key:
# [1] = qHTS profiling of the MIPE4 collection as inhibitors of Plasmodium falciparum (3D7) proliferation (AID 743344; call rule not given here;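 further: scaled between DMSO vehicle wells and 0.29 µM artemisinin as full inhibition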); conditions: P. falciparum 3D7 in erythrocytes, SYBR Green DNA fluorescence, 72 h; at 28.5 µM unless noted
# Summary of the method: (§1)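 Erythrocytes infected with P. falciparum (0.3% parasitemia, 2.5% hematocrit) incubated with compounds 72 h at 37 C, 5% CO2. Lysis with saponin/Triton buffer containing SYBR Green I, overnight at room temperature in the dark; DNA fluorescence (485/535 nm) normalised to 0.29 uM artemisinin and DMSO.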
# [2] = qHTS profiling of the MIPE4 collection as inhibitors of Plasmodium falciparum (DD2) proliferation (AID 743345; call rule not given here); conditions: P. falciparum Dd2 in erythrocytes, SYBR Green DNA, 72 h; at 28.5 µM unless noted
# Summary of the method: as §1
# [3] = qHTS profiling of the MIPE4 collection as inhibitors of Plasmodium falciparum (DD2) proliferation (Rep 2) (AID 743346; call rule not given here); conditions: P. falciparum Dd2 in erythrocytes, SYBR Green DNA, 72 h; at 28.5 µM unless noted
# Summary of the method: as §1
# [4] = qHTS profiling of the MIPE4 collection as inhibitors of Plasmodium falciparum (HB3) proliferation (AID 743347; call rule not given here;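 further: plate controls were DMSO vehicle wells for no effect and artemisinin wells for full effect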); conditions: P. falciparum HB3 in erythrocytes, SYBR Green DNA, 72 h; at 28.5 µM unless noted
# Summary of the method: as §1
# [5] = High-throughput drug toxicity screening in the BPDCN cell line Gen2.2 (AID 1224824; call rule not given here;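 further: cells exposed to compounds for 48 h before reading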); conditions: Gen2.2 BPDCN cells; at 45.8 µM (top of the series) unless noted
# Summary of the method: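 Gen2.2, 500 cells/well, phenol red-free RPMI/10% FBS/Pen-Strep; 48 h cpd, 37 °C/5% CO2; CTG lum, 15 min RT. Norm: DMSO = 100%, bortezomib 9.2 uM final = 0%.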
# [6] = High-throughput drug toxicity screening in the BPDCN cell line Cal-1 (AID 1224825; call rule not given here); conditions: Cal-1 BPDCN cell viability, qHTS; at 45.8 µM (top of the series) unless noted
# Summary of the method: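 Exponentially growing Cal-1 cells, 500 per well in phenol red-free RPMI with 10% FBS, were exposed to compounds for 48 h at 37 °C, 5% CO2. Viability was read by CellTiter-Glo luminescence and normalised to DMSO (100%) and 9.2 uM bortezomib (0%).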
# [7] = qHTS assay for measurement of the activity of small molecule inhibitors on Zika virus induced Caspase-3 activity in human iPSC derived neural progenitor cells (hNPCs) (AID 1224857); further: % of control where 0% means no effect; nearly all actives have a fitted effect of over 65% in size
# Summary of the method: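 Zika virus (2 FFU/cell) infection of human iPSC-derived NPCs, 6 h, following 1 h compound preincubation. Read-out: Caspase-Glo 3/7 luminescence.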
# [8] = qHTS assay for measurement of the activity of small molecule inhibitors on Zika virus induced Caspase-3 activity in human astrocytoma cells (AID 1224859);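 further: plate controls were ZIKV-infected untreated cells for no effect and uninfected cells for full effect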
# Summary of the method: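 Caspase activation in ZIKV-infected SNB-19 cells (2 FFU/cell, 6 h) measured by Caspase-Glo 3/7 luminescence after 30 min RT; compound pre-incubated 1 h; normalised to uninfected and infected controls.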
# [9] = qHTS Screen of the MIPE 4.0 Collection Against Ewings Sarcoma (RDES) (AID 1259252); further: nearly all actives have a fitted effect of over 35% in size; further: potency means the concentration at half of the fitted maximal effect
# Summary of the method: (§2)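 Here, cells in 5% FBS RPMI were exposed for two days (48 h) to compound dilutions added four hours after plating. ATP-based CellTiter-Glo luminescence measured viability, normalized to vehicle and no-cell blanks.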
# [10] = qHTS Screen of the MIPE 4.0 Collection Against Ewings Sarcoma (TC71) (AID 1259253); further: nearly all actives have a fitted effect of over 40% in size; further: potency means the concentration at half of the fitted maximal effect
# Summary of the method: as §2
# [11] = qHTS Screen of the MIPE 4.0 Collection Against Ewings Sarcoma (EW8) (AID 1259255); further: nearly all actives have a fitted effect of over 35% in size; further: potency means the concentration at half of the fitted maximal effect;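 on viability: 100% = DMSO-treated cells and 0% = medium-only wells without cells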
# Summary of the method: as §2
# [12] = qHTS Screen of the MIPE 4.0 Collection Against Ewings Sarcoma (TC32) (AID 1259256); further: nearly all actives have a fitted effect of over 45% in size; further: potency means the concentration at half of the fitted maximal effect
# Summary of the method: as §2
Structure (SMILES),"parasite growth, % of DMSO control [1] [%]","parasite growth remaining, % of DMSO control (lower = more inhibition) [2] [%]","parasite growth, % of control (lower = inhibition) [3] [%]","growth, % of control [4] [%]","cell viability, % of control (lower = more cytotoxic) [5] [%]",viability (% of control) [6] [%],Potency [7],Potency [8],Potency [9],Potency [10],Potency [11],Potency [12]
O=C1NC(=O)C(=Cc2ccc3nccc(-c4ccncc4)c3c2)S1,6.28,7.95,7.98,3.52,3.73,4.43,inactive,inactive,0.187 µM (active),0.166 µM (active),0.132 µM (active),0.0743 µM (active)
COc1cc2ncnc(Nc3cccc(Br)c3)c2cc1OC,8.2,37.1,48.9,8.18,64,5.16,inactive,inactive,0.132 µM (active),0.59 µM (active),1.48 µM (active),0.833 µM (active)
CCOC(=O)N1CCN([N+]([O-])=NOc2ccc([N+](=O)[O-])cc2[N+](=O)[O-])CC1,67.7,83,70.7,60.8,17.4,13.5,inactive,inactive,16.6 µM (active),10.5 µM (active),3.32 µM (active),3.72 µM (active)
Cn1cc(C=CC(=O)c2cccc(F)c2)cc1C=CC(=O)NO,69.1,90.9,56.3,99.1,7.04,4.87,inactive,inactive,23.5 µM (active),18.7 µM (active),16.6 µM (active),20.9 µM (active)
CC1=C(C(=O)Nc2cc3cn[nH]c3cc2F)C(c2ccc(Cl)cc2F)N=C(c2ccnc(Cl)c2)N1 (stereo not given),13.2,36.2,21.1,10.9,4.15,3.35,inactive,inactive,18.7 µM (active),14.8 µM (active),26.4 µM (active),16.6 µM (active)
C=CCNc1c(O)cc2c(O)c1C[C@@H](C)C[C@H](OC)[C@@H](O)[C@@H](C)C=C(C)[C@H](OC(N)=O)[C@@H](OC)C=CC=C(C)C(=O)N2,4.69,6.14,11.1,8.78,5.31,6.05,inactive,inactive,2.64 µM (active),2.35 µM (active),5.9 µM (active),0.264 µM (active)
CC(C)c1cc(C(C)C)c(CC(=O)NS(=O)(=O)Oc2c(C(C)C)cccc2C(C)C)c(C(C)C)c1,82.5,89.6,80.1,89.6,94.3,60.9,inactive,inactive,7.43 µM (active),0.743 µM (active),7.43 µM (active),inactive
N#Cc1cc(NC(=O)Nc2nnc(-c3ccncc3)s2)ccc1-c1cn[nH]c1,45.1,101,74.6,41.3,92.3,111,inactive,inactive,inactive,inactive,inactive,inactive
c1cc(CN2CCCNCCNCCCNCC2)ccc1CN1CCCNCCNCCCNCC1,91.4,96.2,74,88.5,133,120,inactive,inactive,inactive,inactive,inactive,inactive
Cc1cnc(Nc2ccc(N3CCN(C)CC3)cc2)nc1Nc1cccc(S(=O)(=O)NC(C)(C)C)c1,5.3,8.81,12.4,,2.75,1.93,inactive,inactive,2.64 µM (active),2.64 µM (active),2.09 µM (active),2.35 µM (active)
Cc1cn([C@@H]2O[C@H](CO)[C@@H](O)[C@H]2F)c(=O)[nH]c1=O,100,94.7,78.6,,189,72.5,inactive,inactive,inactive,inactive,inactive,inactive
Cc1cc(C(=O)NOCCO)c(Nc2ccc(I)cc2F)n(C)c1=O,51.4,87.7,84.7,66.5,7.2,30.2,inactive,inactive,inactive,inactive,inactive,inactive
CCOC(=O)C=C[C@H](C[C@@H]1CCNC1=O)NC(=O)[C@@H](CC(=O)[C@@H](NC(=O)c1cc(C)on1)C(C)C)Cc1ccc(F)cc1,22,98.4,41.1,37.6,74.1,107,inactive,inactive,inactive,inactive,inactive,inactive
Cc1ccc([N+](=O)[O-])cc1S(=O)(=O)N(C)N=Cc1cnc2ccc(Br)cn12,5.89,11.3,20.1,3.45,28.8,3.92,inactive,inactive,0.0296 µM (active),0.0209 µM (active),0.0372 µM (active),0.0469 µM (active)
O=C(Nc1cccc(Nc2ncc(Br)c(NCCc3cnc[nH]3)n2)c1)N1CCCC1,7.42,13.6,17.4,3.84,15.3,2.84,inactive,inactive,7.43 µM (active),6.62 µM (active),0.235 µM (active),0.296 µM (active)
CC(=O)NC(CS)C(=O)O (stereo not given),101,97.9,118,60.7,87,93.6,inactive,inactive,inactive,inactive,inactive,inactive

# From PubChem BioAssay (NCATS)
